# According to PubChem BioAssay AID1508602 (The Scripps Research Institute Molecular Screening Center, 2020):
# Among all 650,000 compounds or so, about 6,800 (1%) were called active. No stated cut-off is given here; in the data, active means activation above about 4.9%; inactive means the rest. The sample as a whole holds a higher share of actives than the screen did.
# Molecular target: G-protein coupled receptor 151 (Homo sapiens) (UniProt Q8TDV0)
# Test: activators of human GPR151, primary screen, cell-based, PathHunter beta-arrestin, luminescence (AID 1508602);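 further: 0% = median of compound wells and 100% = cells with positive control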
# Details: PathHunter beta-arrestin GPR151 cells, at 11.2 µM, hits give high values
# Chain of G-protein coupled receptor 151 (Homo sapiens) (Q8TDV0 whole entry, looked up): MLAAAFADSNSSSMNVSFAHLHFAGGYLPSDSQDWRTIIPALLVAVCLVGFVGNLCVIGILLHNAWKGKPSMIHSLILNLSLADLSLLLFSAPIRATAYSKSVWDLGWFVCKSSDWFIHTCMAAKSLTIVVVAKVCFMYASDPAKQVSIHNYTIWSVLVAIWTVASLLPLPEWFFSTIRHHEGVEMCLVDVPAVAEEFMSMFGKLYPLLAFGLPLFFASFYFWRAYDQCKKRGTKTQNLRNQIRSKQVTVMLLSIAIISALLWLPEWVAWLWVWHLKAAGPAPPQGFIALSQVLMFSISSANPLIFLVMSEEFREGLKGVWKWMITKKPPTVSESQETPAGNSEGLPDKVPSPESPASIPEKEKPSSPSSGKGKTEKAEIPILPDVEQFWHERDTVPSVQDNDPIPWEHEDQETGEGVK
row,Compound,activation
1,COC(=O)[C@@H]1CC[C@H](C)[C@@H](c2ccc(C)cc2)N1C(=O)c1ccc(/C=N/O[C@H](C)c2cn([C@@H]3COC[C@H]3O)nn2)cc1,7.09% (active)
2,Oc1oc(-c2cccc3ccccc23)nc1C=Nc1ccc2ccccc2c1,-1.09% (inactive)
3,Cc1cccc2cnn(CC(=O)N3CCc4ccccc4C3)c12,-2% (inactive)
4,CNC(=O)C(NC(=O)c1ccc([N+](=O)[O-])cc1)C12CC3CC(CC(C3)C1)C2 (stereo unspecified),0.352% (inactive)
5,Cc1cnc(Nc2ccc(N3CCOCC3)cc2)nc1NCc1cccc(C(F)(F)F)c1,6.5% (active)
6,CCOC(=O)/C(C#N)=C\c1c(C)cc(C)c(COC)c1C,4.44% (inactive)
7,COc1ccc(C2(NC(=O)CCn3cnc4sc(C)c(C)c4c3=O)CCCCC2)cc1,4.94% (active)
8,CC(=O)OCC#CCSc1nc2ccccc2o1,-0.909% (inactive)
9,CC(C)(C)C(=O)Nc1ccnn1C1CCN(Cc2ccccc2C(F)(F)F)CC1,0.711% (inactive)
10,COc1ccccc1C1C(C#N)=C(N)Oc2n[nH]c(-c3ccc4ccccc4c3)c21 (stereo unspecified),-0.23% (inactive)
11,O=C(CN1CCOCC1)Nc1ncc(Cc2cc(Cl)cc(Cl)c2)s1,-0.516% (inactive)
12,CC1CCCC(NC(=O)CSc2cc(=O)n(C)c3ccc(Cl)cc23)C1C (stereo unspecified),1.18% (inactive)
13,C1CCC(Nc2nc3nonc3nc2NC2CCCCC2)CC1,-0.129% (inactive)
14,Cc1ccc(-c2noc(CNC(=O)c3cc(C)ccc3C)n2)cc1,0.749% (inactive)
15,COc1cc2nc(-c3cccc(C(C)=O)c3)nc(Nc3ccc(N4CCOCC4)cc3)c2cc1OC,5.83% (active)
16,CC(=O)c1cccc(-c2cc(C(=O)Nc3ccc(N4CCOCC4)cc3)ccn2)c1,1.66% (inactive)
17,COc1ccc(NC(=O)CCN2CCN(C=O)CC2)cc1,-1.28% (inactive)
18,CCOc1ccc(OCCOCCN2CC(C)OC(C)C2)cc1 (stereo unspecified),-1.18% (inactive)
19,CCC(C)OC(=O)C1=C(C)NC2=C(C(=O)CC(c3ccccc3)C2)C1c1ccccc1OCc1ccccc1 (stereo unspecified),1.93% (inactive)
20,O=C(O)c1c(CNC2CCCCC2)c2ccccc2n1Cc1ccc(Cl)cc1,-0.235% (inactive)
21,CC(=O)Cn1c(=O)c2c(nc3n2CCCN3c2ccc(Br)cc2)n(C)c1=O,5.99% (active)

row,Compound,activation
1,CCOC(=O)c1sc(=S)n(-c2ccc(Br)cc2)c1N,-1.26% (inactive)
2,O=c1[nH]c(=S)[nH]c(O)c1C=Nc1ccc(F)c(Cl)c1,5.26% (active)
3,COc1ccc(-c2cc(-c3cccs3)nc3sc(C(N)=O)c(N)c23)cc1,-1.24% (inactive)
4,CCOC(=O)N1CCc2c(sc(NC(=O)CCSc3ccccc3)c2C#N)C1,0.685% (inactive)
5,Cc1ccc(NC(=O)C2CCCN(S(=O)(=O)c3ccc4c(c3)oc(=O)n4C)C2)cc1C (stereo unspecified),-0.645% (inactive)
6,CN1CCN(C(=O)c2ccc(-c3nc(NCc4ccccc4)c4ncn(Cc5ccc(C(F)(F)F)cc5)c4n3)cc2)CC1,0.228% (inactive)
7,COc1ccc(/C=C(\C#N)C(=O)Nc2ccc(F)cc2)c(OC)c1,6.94% (active)
8,O=C(NCc1ccc(Cl)cc1)C(=O)NC1CCCCCC1,1.92% (inactive)
9,c1ccc(CNc2nc(Nc3ccc(N4CCOCC4)cc3)nc3c2ncn3-c2ccccc2)cc1,1.12% (inactive)
10,O=C(Nc1ccc2oc(-c3cccc(I)c3)nc2c1)c1cc(Br)ccc1Cl,-0.461% (inactive)
11,Cc1ccc(S(=O)(=O)N2CC3CC3C2C(=O)Nc2ccc(F)cc2)cc1 (stereo unspecified),0.0458% (inactive)
12,COC(=O)c1cc2cc(N)ccc2s1,0.191% (inactive)
13,CCCNC(=O)c1cc(NC2CCN(Cc3ccccc3)CC2)nc2ccccc12,0.365% (inactive)
14,O=C(c1ccc(CNS(=O)(=O)c2ccc(Cl)cc2)cc1)N1CCCC1,6.5% (active)
15,Cc1ccc([N+](=O)[O-])cc1S(=O)(=O)Nc1cccc(N(C)C)c1,0.193% (inactive)
16,COc1cccc(/C=C/C(=O)c2cc3ccccc3oc2=O)c1,-0.0229% (inactive)
17,O=C(c1ccccc1)N1CCN(C2CC(=O)N(c3cc(Cl)cc(Cl)c3)C2=O)CC1 (stereo unspecified),-0.358% (inactive)
18,CC(C)[C@H](O)C(=O)N1CCC(C(=O)Nc2ccc3[nH]ncc3c2)CC1,-0.359% (inactive)
19,CCN(CC)C(=O)Cn1ncc2c3ccccc3n(Cc3ccccc3)c2c1=O,-0.284% (inactive)
20,OC(COc1ccccc1F)CN1CCOCC1 (stereo unspecified),0.198% (inactive)
21,O=C(NNC1=NCCCCC1)c1ccc([N+](=O)[O-])cc1,4.83% (inactive)

row,Compound,activation
1,CCN(CC)S(=O)(=O)c1ccc(C)c(NS(=O)(=O)c2cccc(C#N)c2)c1,5.51% (active)
2,COc1ccccc1-c1cc(N)n(S(=O)(=O)c2ccccc2)n1,-0.0893% (inactive)
3,CCOC(=O)c1cc2cccnc2nc1C,0.721% (inactive)
4,CCn1c(C)c(CCC(=O)NN2CCOCC2)c(=O)n2nc(-c3ccccc3OC)cc12,-0.283% (inactive)
5,O=[N+]([O-])c1ccc(OCc2nnc(SCCN3CCOCC3)n2-c2ccccc2)cc1,0.574% (inactive)
6,Cc1ccccc1-c1cccc(CN2CCC(=O)N(C)CC2)c1,0.112% (inactive)
7,Cc1ccc(-c2nc(-c3ccccc3Cl)no2)cc1,0.675% (inactive)
8,CCOC(=O)c1cc[n+](CC(=O)c2ccc(NC(=O)c3ccccc3)cc2)cc1,-2.71% (inactive)
9,CN(C)S(=O)(=O)Nc1ccc(N2CCC(NCc3cc4ccccc4[nH]3)CC2)cc1,-0.741% (inactive)
10,COc1ccc(C2(C)NC(=O)N(CC(=O)Nc3ccc4ccccc4c3)C2=O)cc1 (stereo unspecified),5.16% (active)
11,Cc1ccc(-c2nnc(N3CCOCC3)c3ccccc23)cc1S(=O)(=O)N1CCCCC1,-0.605% (inactive)
12,N#Cc1ccc(N2CCN(CCCNC(=O)Nc3ccccc3)CC2)cc1,5.03% (active)
13,CC(C)N1CCc2c(sc(NC(=O)Cc3ccccc3)c2C#N)C1,4.91% (active)
14,COc1cccc(NC(=O)CN(C)S(=O)(=O)c2ccc3c(c2)SCC(=O)N3)c1,5.58% (active)
15,CC12CCC(C(=O)NC3CCCCC3)(OC1=O)C2(C)C (stereo unspecified),4.96% (active)
16,Cc1cc(CN(C)Cc2nc(NCC3CCCO3)c3ccc(Cl)cc3n2)on1 (stereo unspecified),-0.552% (inactive)
17,O=C(CC12CC3CC(CC(C3)C1)C2)Nc1ccc2oc(=O)ccc2c1,6.05% (active)
18,CCOc1ccc(-c2nn(-c3ccccc3)cc2C2C(C(=O)OCc3ccccc3)=C(C)NC(C)=C2C(=O)OCc2ccccc2)cc1,1.89% (inactive)
19,CCN(CC)c1nc(Nc2ccccc2)nc(Nc2ccccc2)n1,6.59% (active)
